# Experimental data from PubChem BioAssay.
# Values joined by “and” are separate entries in the source; they are usually repeats but may differ in a detail not shown here. Equal entries are not always repeated. Active and inactive are the calls of the source.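 The calls were made as follows, unless noted: active = compounds whose cell count with miR-34 switched on is under 0.7 times the count with it off; inactive = the rest.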 Where a SMILES comes first, the peptide text is derived from it. [ ]: non-standard residue; d: D form.
# Key:
# [1] = test system: Aerobactin synthetase IucA (Klebsiella pneumoniae); assay: IucA aerobactin synthetase inhibitors, biochemical, Tocris library, absorbance (AID 1345561; call rule not given here;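 also: 100% = enzyme without compound and 0% = no enzyme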); conditions: purified IucA enzyme assay, absorbance (OD) read-out; stronger effect = lower value;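 tested at 8 µM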
# [2] = sensitizers of A549 cells to miR-34 induction, primary screen, imaging, A549 dox-inducible miR-34, nuclei and caspase counts (AID 1347080); conditions: A549 miR-34 inducible, Hoechst nuclei count, 48 h
# [3] = viability rescue of complex I mutant cybrids, primary screen, cell-based, galactose medium, ATP luminescence (AID 1645843;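 active = z-score of at least 1.8 in each of two replicates, scored against plate mean and spread of sample wells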;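 also: positive z means more ATP and so rescue of galactose-driven cybrid death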); conditions: complex I mutant cybrid cells, 72 h, stronger effect = higher value
# [4] = stronger effect = lower value, cell number ratio, induced over uninduced
# [5] = measured here: relative caspase fold change +Dox/-Dox
# [6] = measured here: total cells with miR-34 induction, stronger effect = lower value
# [7] = measured here: total cells without miR-34 induction
SMILES,remaining activity [1],"fold change [2, 4]","fold change [2, 5]","cell count [2, 6]","cell count [2, 7]",z-score [3]
CCOC(=O)C1=C(C)NC(c2ccccc2)=C(C(=O)OCc2ccc([N+](=O)[O-])cc2)C1C#Cc1ccccc1 (centres undefined),124% (inactive),0.924 (inactive),0.543,7910,8560,0.3 (inactive)
CNc1cc(OC)c(C(=O)N[C@@H]2CCN(Cc3ccccc3)[C@@H]2C)cc1Cl (racemic),104% (inactive),0.926 (inactive),1.02,8160,8810,-0.56 (inactive)
CNC(=O)Oc1ccc2c(c1)C1(C)CCN(C)C1N2C (centres undefined),128% (inactive),0.943 (inactive),1.32,9440,10000,-1 (inactive)
CCC1(c2ncc[nH]2)Cc2ccccc2O1 (centres undefined),118% (inactive),0.963 (inactive),0.89,9330,9690,0.05 (inactive)
COc1cc(C[C@H]2C(=O)OC[C@@H]2Cc2ccc(OC)c(OC)c2)ccc1O,104% (inactive),0.937 (inactive),0.733,4240,4530,-0.76 (inactive)
N=C(CC(O)COc1ccccc1-c1ccccc1)N1CCCCC1 (centres undefined),113% (inactive),0.933 (inactive),0.891,6170,6610,-0.28 (inactive)
Cc1ccccc1N1CCN(S(=O)(=O)CC23CCC(C[C@@H]2NC(=O)[C@@H](N)CCS(C)(=O)=O)C3(C)C)CC1 (some centres undefined),82.6% (inactive),0.868 (inactive),1.54,7420,8540,-0.14 (inactive)
C[N+](C)(C)CCCCCNCC12CC3CC(CC(C3)C1)C2,117% (inactive),0.943 (inactive),0.772,8560,9080,-0.15 (inactive)
COc1ccccc1C1(O)CCN(CCCn2c3ccccc3c3ccccc32)CC1,91.1% (inactive),0.694 (active),1.55,323,466,-0.705 (inactive)
CC(N)(C(=O)O)c1ccc(-c2nn[nH]n2)cc1 (centres undefined),94.5% (inactive),0.913 (inactive),0.762,8200,8980,1.42 (inactive)
Cn1ccc2cc(NC(=O)Nc3cccnc3)ccc21,111% (inactive),0.984 (inactive),0.852,8400,8540,0.405 (inactive)
N[C@@H]1CCN(O)C1=O,121% (inactive),0.981 (inactive),0.836,9080,9260,0.66 (inactive)
COCCNC(=O)COc1ccc(OCCNC[C@@H](O)COc2ccccc2)cc1,95.4% (inactive),0.88 (inactive),0.916,8400,9540,0.13 (inactive)
OC[C@H]1O[C@@H](n2cnc3c(N[C@H]4CCC[C@@H]4O)ncnc32)[C@H](O)[C@@H]1O,116% (inactive),0.959 (inactive),0.92,8820,9190,0.09 (inactive)
Cc1cc2nc3c(=O)[nH]c(=O)nc-3n(C)c2cc1C=O,110% (inactive),1.04 (inactive),1.31,8790,8430,-0.69 (inactive)
CCCCCCNC(=O)Nc1ccc(S(=O)(=O)Nc2ccc(CCNC[C@H](O)COc3ccc(O)cc3)cc2)cc1,94.3% (inactive),0.938 (inactive),1.32,8320,8870,-0.435 (inactive)
C[C@@H]1O[C@@]2(CS1)CN1CCC2CC1 (racemic),111% (inactive),0.892 (inactive),1.88,8540,9570,0.375 (inactive)
COc1cc(Br)c(S(=O)(=O)Nc2ccc(Cl)c(O[C@@H]3CCN(C)C3)c2)cc1OC,112% (inactive),0.925 (inactive),1.74,5240,5660,-0.645 (inactive)
CC(=O)NCC(=O)N[C@H](CCC(=O)O)C(=O)O (Ac-Gly-[dE]-OH),103% (inactive),0.899 (inactive),0.513,9020,10000,-0.245 (inactive)
CC(=O)NCCc1c(Cc2ccccc2)[nH]c2ccccc12,105% (inactive),1.03 (inactive),0.867,7430,7230,0.025 (inactive)
c1ccc(Oc2nc(NC3CCCCC3)c3[nH]cnc3n2)cc1,110% (inactive),0.921 (inactive),1.13,7420,8060,-0.49 (inactive)
CN1Cc2c(C(=O)OC(C)(C)C)ncn2-c2ccsc2C1=O,105% (inactive),0.89 (inactive),1.34,7080,7950,0.15 (inactive)

SMILES,remaining activity [1],"fold change [2, 4]","fold change [2, 5]","cell count [2, 6]","cell count [2, 7]",z-score [3]
CC(C)SC(=N)N,92% (inactive),0.945 (inactive) and 0.931 (inactive),0.992 and 1.03,5980 and 8810,6320 and 9460,0.865 (inactive)
CC(C)NCCN(C(C)C)S(=O)(=O)c1ccc(Cl)cc1Cl,113% (inactive),0.946 (inactive),1.35,9040,9560,-0.215 (inactive)
CN(CCOc1ccc(CC(Nc2ccccc2C(=O)c2ccccc2)C(=O)O)cc1)c1ccccn1 (centres undefined),103% (inactive),0.954 (inactive),1.08,7420,7780,1.48 (inactive)
NC(N)=Nc1ccc(Cl)cc1,81.8% (inactive),0.948 (inactive),0.891,8620,9100,-0.49 (inactive)
NC(C(=O)O)c1cc(O)ccc1Cl (centres undefined),120% (inactive),1.01 (inactive),0.855,9170,9110,4.21 (active)
CC(C)c1ccc(C(=O)c2cccs2)c(SCCCCCCCCN(C)C)n1,107% (inactive),1.16 (inactive),1.04,3590,3100,-1.04 (inactive)
c1ccc2cc(C3=NCCN3)ncc2c1,113% (inactive),0.991 (inactive),0.685,9570,9660,-0.34 (inactive)
Cc1nc2c(O)cccc2c(=O)[nH]1,117% (inactive),0.957 (inactive),0.648,9130,9530,-0.215 (inactive)
COc1oc(=O)c2cc(N)ccc2c1Cl,95.9% (inactive),0.989 (inactive),1.44,8640,8740,-0.37 (inactive)
Cc1cc(C)c(S(=O)(=O)Nc2cccc(C(F)(F)F)c2)c(C)c1,107% (inactive),0.995 (inactive),0.922,5690,5720,-0.605 (inactive)
O=S(c1ccccc1)c1ccc2nnnn2n1 (centres undefined),106% (inactive),1.59 (inactive),0.481,3220,2020,-0.805 (inactive)
CCCCc1nc2ccn(CC(=O)N(C)C)c(=O)c2n1Cc1ccc(-c2ccccc2-c2nn[nH]n2)cc1,111% (inactive),1.01 (inactive),0.927,8240,8192,-0.18 (inactive)
CCCCc1nn(-c2ccccc2C(F)(F)F)c(=O)n1Cc1ccc(-c2ccccc2S(=O)(=O)NC(=O)c2sccc2C)cc1,91.8% (inactive),0.921 (inactive),1.21,7450,8080,4.89 (active)
CCCCOC(=O)c1cc2c(cn1)[nH]c1ccccc12,96.6% (inactive),0.861 (inactive),0.7,7200,8360,1.05 (inactive)
Nc1nc(NCCc2ccc(O)cc2)nc2nc(-c3ccco3)nn12,109% (inactive),0.809 (inactive),1.15,6780,8380,-0.54 (inactive)
N[C@H](C(=O)O)c1ccc(O)c(C(=O)O)c1,98.7% (inactive),0.912 (inactive),0.711,8900,9760,-0.325 (inactive)
CC(C)c1ccc2c(c1)CC[C@H]1[C@](C)(CN)CCC[C@]21C,101% (inactive),0.931 (inactive) and 0.9 (inactive),0.286 and 1.62,5370 and 346,5760 and 384,-0.56 (inactive)
C/C(O)=C1/C(=O)[C@@H]2[C@H]3c4c[nH]c5cccc(c45)C[C@H]3C(C)(C)N2C1=O,119% (inactive),0.988 (inactive),1.54,6050,6130,-0.525 (inactive)
Cc1c(C(=O)NN2CCOCC2)nn(-c2ccc(Cl)cc2Cl)c1-c1ccc(I)cc1,115% (inactive),0.846 (inactive),0.864,8280,9790,-0.285 (inactive)
CN(C)c1nc(N)c(C(=O)Nc2cccnc2)nc1Cl,113% (inactive),0.904 (inactive),1.39,5930,6560,0.61 (inactive)
O=C(/C=C/c1ccccc1)NC(NC(=S)Nc1ccc(Cl)cc1)C(Cl)(Cl)Cl (centres undefined),118% (inactive),0.939 (inactive),1.5,2530,2700,-0.74 (inactive)
Cc1cc(/C(=C\Nc2ccc(Cl)cc2)C(=O)Nc2ccc(Cl)cc2)on1,122% (inactive),0.913 (inactive),0.914,7920,8680,0.03 (inactive)
